# Measurements taken from PMC7862700, “An all-to-all approach to the identification of sequence-specific readers for epigenetic DNA modifications on cytosine”.
# Assays:
# Experiment in all cases: DAPPL (digital affinity profiling via proximity ligation, sequencing); 10 mM Tris-HCl pH 7.5, 50 mM NaCl, 1 mM DTT, 4% glycerol, room temperature, 30 min; GST-TFs on glutathione beads, 16-mer random dsDNA library, 0.1% formaldehyde crosslink after washing; high values mean tight binding
# FEV = molecular target: T1, FEV (Homo sapiens, UniProt Q99581 1-238); settings: protein: recombinant; tags: N-terminal GST; dsDNA, one strand shown
# T1 sequence: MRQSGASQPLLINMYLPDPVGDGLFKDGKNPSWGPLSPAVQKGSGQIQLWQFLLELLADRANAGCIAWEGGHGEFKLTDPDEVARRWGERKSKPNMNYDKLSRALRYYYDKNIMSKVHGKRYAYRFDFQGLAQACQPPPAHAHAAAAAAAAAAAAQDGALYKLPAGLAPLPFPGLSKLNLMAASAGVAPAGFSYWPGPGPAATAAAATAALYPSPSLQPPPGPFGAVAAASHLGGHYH
# Procedure, shortened: (§1)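 Binding signal is each hexamer's read frequency for a factor divided by its frequency in the tag-only sample. The factors were GST-fused human transcription factors from yeast, captured on glutathione beads, DNA-barcoded and pooled with that sample. Pools were incubated with 200 nmole of a random double-stranded 16-mer DNA library in Tris/NaCl/DTT/glycerol buffer at room temperature for 30 min, then washed, crosslinked with 0.1% formaldehyde, proximity-ligated with BsaI/T4 ligase (1 h, 37 °C), PCR-amplified and sequenced on an Illumina NextSeq500.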
# ETV5 = ETV5 (Homo sapiens, UniProt P41161 1-510); settings: protein: recombinant; tags: N-terminal GST; dsDNA, one strand shown
# Procedure, shortened: as §1
# HSF1 = HSF1 (Homo sapiens, UniProt Q00613 1-529); settings: protein: recombinant; tags: N-terminal GST; chain copies: 3; dsDNA, one strand shown
# Procedure, shortened: as §1
# ELF4 = ELF4 (Homo sapiens, UniProt Q99607 1-663); settings: protein: recombinant; tags: N-terminal GST; dsDNA, one strand shown
# Procedure, shortened: as §1
# ELK4 = molecular target: T2, ELK4 (Homo sapiens, UniProt P28324-2 1-405); settings: protein: recombinant; tags: N-terminal GST; dsDNA, one strand shown
# T2 sequence: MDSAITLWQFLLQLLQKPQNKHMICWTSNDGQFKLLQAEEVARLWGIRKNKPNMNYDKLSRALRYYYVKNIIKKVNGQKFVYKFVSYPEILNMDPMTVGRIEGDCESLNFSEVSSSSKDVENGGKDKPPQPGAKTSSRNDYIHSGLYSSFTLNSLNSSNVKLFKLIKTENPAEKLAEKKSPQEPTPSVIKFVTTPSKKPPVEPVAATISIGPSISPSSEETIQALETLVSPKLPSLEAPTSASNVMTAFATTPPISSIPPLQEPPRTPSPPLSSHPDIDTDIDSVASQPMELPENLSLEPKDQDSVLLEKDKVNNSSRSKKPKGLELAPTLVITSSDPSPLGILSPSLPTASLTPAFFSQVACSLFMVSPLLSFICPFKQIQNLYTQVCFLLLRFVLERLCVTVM
# Procedure, shortened: as §1
# ETV2 = molecular target: T3, ETV2 (Homo sapiens, UniProt O00321 1-342); settings: protein: recombinant; tags: N-terminal GST; dsDNA, one strand shown
# T3 sequence: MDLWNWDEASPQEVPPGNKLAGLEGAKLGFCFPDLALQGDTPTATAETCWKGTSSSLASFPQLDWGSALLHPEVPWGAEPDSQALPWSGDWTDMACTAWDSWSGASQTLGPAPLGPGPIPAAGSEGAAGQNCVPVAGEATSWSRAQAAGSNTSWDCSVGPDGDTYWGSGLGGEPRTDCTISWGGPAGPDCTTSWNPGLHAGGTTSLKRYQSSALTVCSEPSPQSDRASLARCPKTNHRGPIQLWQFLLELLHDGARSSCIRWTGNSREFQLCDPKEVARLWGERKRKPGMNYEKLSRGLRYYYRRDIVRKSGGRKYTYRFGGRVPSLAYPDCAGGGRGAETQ
# Procedure, shortened: as §1
# ELF3 = molecular target: T4, ELF3 (Homo sapiens, UniProt P78545 1-371); settings: protein: recombinant; tags: N-terminal GST; dsDNA, one strand shown
# T4 sequence: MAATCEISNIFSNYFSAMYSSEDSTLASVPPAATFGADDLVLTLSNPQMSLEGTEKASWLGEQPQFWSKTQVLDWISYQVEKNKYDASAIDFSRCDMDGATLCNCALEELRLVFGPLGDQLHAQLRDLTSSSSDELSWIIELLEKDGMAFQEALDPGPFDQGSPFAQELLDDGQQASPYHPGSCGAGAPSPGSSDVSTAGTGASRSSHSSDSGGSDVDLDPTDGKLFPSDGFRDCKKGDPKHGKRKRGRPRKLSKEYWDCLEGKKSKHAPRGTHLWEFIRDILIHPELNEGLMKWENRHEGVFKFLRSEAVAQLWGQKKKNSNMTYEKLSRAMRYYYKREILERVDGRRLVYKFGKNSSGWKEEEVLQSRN
# Procedure, shortened: as §1
# CRX = CRX (Homo sapiens, UniProt O43186 1-299); settings: protein: recombinant; tags: N-terminal GST; dsDNA, one strand shown
# Procedure, shortened: as §1
# ETV1 = ETV1 (Homo sapiens, UniProt P50549 1-477); settings: protein: recombinant; tags: N-terminal GST; dsDNA, one strand shown
# Procedure, shortened: as §1
# ERF = molecular target: T5, ERF (Homo sapiens, UniProt P50548 1-548); settings: protein: recombinant; tags: N-terminal GST; dsDNA, one strand shown
# T5 sequence: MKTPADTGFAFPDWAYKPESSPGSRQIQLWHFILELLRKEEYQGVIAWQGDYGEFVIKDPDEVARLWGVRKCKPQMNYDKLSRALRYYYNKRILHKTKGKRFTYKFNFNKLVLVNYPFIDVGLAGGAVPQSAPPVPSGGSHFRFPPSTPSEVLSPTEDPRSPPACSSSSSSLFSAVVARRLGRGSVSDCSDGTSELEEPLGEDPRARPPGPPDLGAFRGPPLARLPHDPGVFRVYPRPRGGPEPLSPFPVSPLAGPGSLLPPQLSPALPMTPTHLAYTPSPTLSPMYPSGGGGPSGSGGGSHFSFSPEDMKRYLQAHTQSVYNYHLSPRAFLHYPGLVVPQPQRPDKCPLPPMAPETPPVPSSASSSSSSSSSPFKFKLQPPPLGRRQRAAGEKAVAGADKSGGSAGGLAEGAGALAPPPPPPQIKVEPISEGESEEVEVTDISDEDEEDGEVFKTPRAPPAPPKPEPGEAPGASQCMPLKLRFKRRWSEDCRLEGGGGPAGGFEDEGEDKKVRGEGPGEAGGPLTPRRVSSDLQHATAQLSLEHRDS
# Procedure, shortened: as §1
# ETS2 = molecular target: T6, ETS2 (Homo sapiens, UniProt P15036 1-469); settings: protein: recombinant; tags: N-terminal GST; dsDNA, one strand shown
# T6 sequence: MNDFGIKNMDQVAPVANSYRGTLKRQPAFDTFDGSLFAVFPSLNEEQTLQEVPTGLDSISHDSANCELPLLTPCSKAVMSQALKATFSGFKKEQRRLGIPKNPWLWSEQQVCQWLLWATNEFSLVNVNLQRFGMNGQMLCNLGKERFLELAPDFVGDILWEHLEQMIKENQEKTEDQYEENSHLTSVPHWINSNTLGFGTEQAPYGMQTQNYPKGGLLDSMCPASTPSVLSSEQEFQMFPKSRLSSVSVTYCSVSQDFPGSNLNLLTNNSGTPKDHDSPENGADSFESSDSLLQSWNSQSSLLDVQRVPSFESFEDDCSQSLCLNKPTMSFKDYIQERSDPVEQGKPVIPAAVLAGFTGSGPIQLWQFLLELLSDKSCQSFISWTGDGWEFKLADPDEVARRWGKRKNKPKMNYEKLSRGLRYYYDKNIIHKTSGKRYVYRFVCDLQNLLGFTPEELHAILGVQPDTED
# Procedure, shortened: as §1
# SPDEF = molecular target: T7, SPDEF (Homo sapiens, UniProt O95238 1-335); settings: protein: recombinant; tags: N-terminal GST; dsDNA, one strand shown
# T7 sequence: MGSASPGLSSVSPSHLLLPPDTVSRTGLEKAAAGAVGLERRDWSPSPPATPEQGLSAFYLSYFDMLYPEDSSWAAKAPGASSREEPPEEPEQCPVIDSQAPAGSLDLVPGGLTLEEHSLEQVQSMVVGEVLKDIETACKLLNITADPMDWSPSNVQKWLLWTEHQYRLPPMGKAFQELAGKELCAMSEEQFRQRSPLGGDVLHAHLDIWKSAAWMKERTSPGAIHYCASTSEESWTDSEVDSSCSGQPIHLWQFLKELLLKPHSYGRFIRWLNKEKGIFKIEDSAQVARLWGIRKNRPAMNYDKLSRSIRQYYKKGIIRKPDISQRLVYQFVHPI
# Procedure, shortened: as §1
# ETV7 = molecular target: T8, ETV7 (Homo sapiens, UniProt Q9Y603 1-341); settings: protein: recombinant; tags: N-terminal GST; dsDNA, one strand shown
# T8 sequence: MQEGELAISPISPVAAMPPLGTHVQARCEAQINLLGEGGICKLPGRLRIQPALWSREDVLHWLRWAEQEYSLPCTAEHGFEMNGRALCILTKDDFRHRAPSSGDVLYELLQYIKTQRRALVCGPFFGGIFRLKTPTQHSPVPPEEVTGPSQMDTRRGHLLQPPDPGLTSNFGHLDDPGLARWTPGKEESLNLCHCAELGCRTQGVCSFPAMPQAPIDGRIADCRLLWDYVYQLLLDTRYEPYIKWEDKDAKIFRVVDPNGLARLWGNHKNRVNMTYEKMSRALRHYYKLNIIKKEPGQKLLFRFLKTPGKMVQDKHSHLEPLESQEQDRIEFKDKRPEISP
# Procedure, shortened: as §1
# ELF5 = molecular target: T9, ELF5 (Homo sapiens, UniProt Q9UKW6-2 1-255); settings: protein: recombinant; tags: N-terminal GST; dsDNA, one strand shown
# T9 sequence: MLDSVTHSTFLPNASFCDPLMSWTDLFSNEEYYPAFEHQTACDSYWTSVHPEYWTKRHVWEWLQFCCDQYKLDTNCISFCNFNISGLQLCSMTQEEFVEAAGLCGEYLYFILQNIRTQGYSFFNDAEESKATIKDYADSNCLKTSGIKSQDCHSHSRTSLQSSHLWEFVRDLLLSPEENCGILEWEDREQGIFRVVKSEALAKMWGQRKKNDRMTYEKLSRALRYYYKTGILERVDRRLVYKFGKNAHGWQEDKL
# Procedure, shortened: as §1
# ETV3 = molecular target: T10, ETV3 (Homo sapiens, UniProt P41162-2 1-143); settings: protein: recombinant; tags: N-terminal GST; dsDNA, one strand shown
# T10 sequence: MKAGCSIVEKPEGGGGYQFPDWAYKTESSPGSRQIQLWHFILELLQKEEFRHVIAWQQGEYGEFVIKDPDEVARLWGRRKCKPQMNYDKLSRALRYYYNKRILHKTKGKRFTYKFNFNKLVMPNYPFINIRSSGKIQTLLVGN
# Procedure, shortened: as §1
# ETV6 = ETV6 (Homo sapiens, UniProt P41212 1-452); settings: protein: recombinant; tags: N-terminal GST; dsDNA, one strand shown
# Procedure, shortened: as §1
# Chain of ELF4 (Q99607 whole entry): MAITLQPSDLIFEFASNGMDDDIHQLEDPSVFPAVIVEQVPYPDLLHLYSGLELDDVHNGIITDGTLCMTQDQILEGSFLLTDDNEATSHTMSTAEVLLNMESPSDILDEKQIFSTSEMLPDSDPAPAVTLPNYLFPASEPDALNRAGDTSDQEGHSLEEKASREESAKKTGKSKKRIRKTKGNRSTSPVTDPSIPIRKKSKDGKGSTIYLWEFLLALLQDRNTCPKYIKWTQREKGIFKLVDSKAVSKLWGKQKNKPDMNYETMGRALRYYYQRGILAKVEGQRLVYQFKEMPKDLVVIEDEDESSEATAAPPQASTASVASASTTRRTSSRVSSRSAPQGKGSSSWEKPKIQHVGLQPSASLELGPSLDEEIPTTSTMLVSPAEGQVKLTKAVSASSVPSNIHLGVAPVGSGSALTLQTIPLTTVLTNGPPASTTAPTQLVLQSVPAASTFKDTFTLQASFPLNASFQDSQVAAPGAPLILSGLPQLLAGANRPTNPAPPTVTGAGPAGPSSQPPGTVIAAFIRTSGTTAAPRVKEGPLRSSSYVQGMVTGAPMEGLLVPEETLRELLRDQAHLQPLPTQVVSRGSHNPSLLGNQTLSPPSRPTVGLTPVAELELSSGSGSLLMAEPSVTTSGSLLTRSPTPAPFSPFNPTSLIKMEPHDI
# Chain of ETV5 (P41161 whole entry): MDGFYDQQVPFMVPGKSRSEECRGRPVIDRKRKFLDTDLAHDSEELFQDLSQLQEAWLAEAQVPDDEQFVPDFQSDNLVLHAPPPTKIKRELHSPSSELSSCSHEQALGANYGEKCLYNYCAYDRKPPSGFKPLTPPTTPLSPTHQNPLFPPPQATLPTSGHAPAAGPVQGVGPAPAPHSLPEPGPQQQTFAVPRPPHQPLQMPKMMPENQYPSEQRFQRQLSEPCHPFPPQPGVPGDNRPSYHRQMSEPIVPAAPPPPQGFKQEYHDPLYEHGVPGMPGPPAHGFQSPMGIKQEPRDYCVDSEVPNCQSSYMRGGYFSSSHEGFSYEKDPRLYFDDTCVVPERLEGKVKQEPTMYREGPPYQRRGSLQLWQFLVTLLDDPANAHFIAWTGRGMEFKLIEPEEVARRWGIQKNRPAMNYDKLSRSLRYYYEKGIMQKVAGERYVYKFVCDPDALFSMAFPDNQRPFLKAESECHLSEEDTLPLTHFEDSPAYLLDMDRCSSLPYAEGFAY
# Chain of CRX (O43186 whole entry): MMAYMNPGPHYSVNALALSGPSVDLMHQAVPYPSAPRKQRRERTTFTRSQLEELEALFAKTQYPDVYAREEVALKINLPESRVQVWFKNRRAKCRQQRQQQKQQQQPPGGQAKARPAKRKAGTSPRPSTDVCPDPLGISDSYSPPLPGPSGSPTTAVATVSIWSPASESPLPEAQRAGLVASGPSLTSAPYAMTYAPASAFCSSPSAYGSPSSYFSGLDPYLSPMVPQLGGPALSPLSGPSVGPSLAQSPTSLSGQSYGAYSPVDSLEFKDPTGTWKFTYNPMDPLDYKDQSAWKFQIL
# Chain of ETV6 (P41212 whole entry): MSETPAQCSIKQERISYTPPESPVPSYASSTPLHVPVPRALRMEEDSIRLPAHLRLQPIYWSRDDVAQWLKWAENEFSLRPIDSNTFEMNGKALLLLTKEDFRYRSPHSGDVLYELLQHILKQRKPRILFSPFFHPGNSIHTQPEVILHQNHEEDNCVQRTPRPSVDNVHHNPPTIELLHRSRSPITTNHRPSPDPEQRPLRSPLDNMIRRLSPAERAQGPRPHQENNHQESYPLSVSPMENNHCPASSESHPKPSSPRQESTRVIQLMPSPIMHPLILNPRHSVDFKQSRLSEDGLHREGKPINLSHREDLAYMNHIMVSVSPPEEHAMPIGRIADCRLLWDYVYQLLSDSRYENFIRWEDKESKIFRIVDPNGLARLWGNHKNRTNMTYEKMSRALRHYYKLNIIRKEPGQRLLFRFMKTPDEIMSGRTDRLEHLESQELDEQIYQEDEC
# Chain of ETV1 (P50549 whole entry): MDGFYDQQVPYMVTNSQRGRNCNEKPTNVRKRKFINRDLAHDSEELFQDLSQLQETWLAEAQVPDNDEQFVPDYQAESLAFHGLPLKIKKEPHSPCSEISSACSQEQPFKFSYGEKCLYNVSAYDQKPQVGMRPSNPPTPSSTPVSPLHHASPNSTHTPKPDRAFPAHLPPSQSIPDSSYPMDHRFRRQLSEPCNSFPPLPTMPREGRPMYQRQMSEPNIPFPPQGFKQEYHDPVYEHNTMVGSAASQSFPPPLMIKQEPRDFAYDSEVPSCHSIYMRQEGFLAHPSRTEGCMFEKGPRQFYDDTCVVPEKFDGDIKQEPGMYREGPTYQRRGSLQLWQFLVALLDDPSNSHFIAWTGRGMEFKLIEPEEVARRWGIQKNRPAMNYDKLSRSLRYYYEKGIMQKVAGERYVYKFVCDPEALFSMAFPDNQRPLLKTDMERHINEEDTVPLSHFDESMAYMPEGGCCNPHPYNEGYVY
# Chain of HSF1 (Q00613 whole entry): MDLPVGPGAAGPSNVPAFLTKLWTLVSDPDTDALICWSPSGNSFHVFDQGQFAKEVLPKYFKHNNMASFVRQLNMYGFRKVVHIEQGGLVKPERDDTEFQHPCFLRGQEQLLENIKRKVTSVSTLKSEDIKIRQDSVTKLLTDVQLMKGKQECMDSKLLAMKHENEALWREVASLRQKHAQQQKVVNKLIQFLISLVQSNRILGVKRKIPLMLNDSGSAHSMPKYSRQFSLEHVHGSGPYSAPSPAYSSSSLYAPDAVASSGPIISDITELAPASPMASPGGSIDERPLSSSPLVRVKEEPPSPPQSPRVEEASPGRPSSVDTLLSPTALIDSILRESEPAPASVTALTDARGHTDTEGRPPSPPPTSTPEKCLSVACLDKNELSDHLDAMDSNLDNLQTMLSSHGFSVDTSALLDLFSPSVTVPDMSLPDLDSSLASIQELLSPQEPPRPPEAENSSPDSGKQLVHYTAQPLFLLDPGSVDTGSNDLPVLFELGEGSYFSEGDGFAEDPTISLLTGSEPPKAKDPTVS
sequence,measurement,setting,value
AATCCA,binding signal,FEV,"1.11 fold enrichment (6-mer frequency, TF over GST control)"
same,binding signal,ETV5,"1.07 fold enrichment (6-mer frequency, TF over GST control)"
same,binding signal,HSF1,"1.78 fold enrichment (6-mer frequency, TF over GST control)"
same,binding signal,ELF4,"1.12 fold enrichment (6-mer frequency, TF over GST control)"
same,binding signal,ELK4,"1.18 fold enrichment (6-mer frequency, TF over GST control)"
same,binding signal,ETV2,"1.03 fold enrichment (6-mer frequency, TF over GST control)"
same,binding signal,ELF3,"1.1 fold enrichment (6-mer frequency, TF over GST control)"
same,binding signal,CRX,"2.33 fold enrichment (6-mer frequency, TF over GST control)"
same,binding signal,ETV1,"1.12 fold enrichment (6-mer frequency, TF over GST control)"
same,binding signal,ERF,"1.11 fold enrichment (6-mer frequency, TF over GST control)"
same,binding signal,ETS2,"1.14 fold enrichment (6-mer frequency, TF over GST control)"
same,binding signal,SPDEF,"1.07 fold enrichment (6-mer frequency, TF over GST control)"
same,binding signal,ETV7,"1.14 fold enrichment (6-mer frequency, TF over GST control)"
same,binding signal,ELF5,"1.05 fold enrichment (6-mer frequency, TF over GST control)"
same,binding signal,ETV3,"1.03 fold enrichment (6-mer frequency, TF over GST control)"
same,binding signal,ETV6,"1.11 fold enrichment (6-mer frequency, TF over GST control)"
